# Source: PubChem BioAssay
# The list is not random: actives were taken first. Their share in the collection is about 28%.
# CYP2C9 activ – CYP2C9 (human) activation; 96,000 compounds, 1.4% hits; activation factor at 5 µM; P11712; recombinant CYP2C9, luciferin-H conversion, luminescence; hits give high values; factor 1 = untreated enzyme, 0 = blocked;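 active = activation factor of 2 or more for CYP2C9 at a 5 µM dose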;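 note: 0 = sulfaphenazole-blocked wells and 1 = vehicle-only wells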
# PTK2B oligo ant – antagonists of human Pyk2 oligomerization | Q14289 | Q293 cells, Pyk2 FERM NanoBiT luminescence; hits give low values | z-score (the deposit names both 25 µM and 10 µM) | 99,000 compounds, 0.83% hits;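 active = Z-score of -3 or lower, scaled per plate to the spread of control and sample wells; inactive = z-score above -3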;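 note: negative z-score means lost luminescence so less FERM oligomerization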
# CYP2C19 act – cytochrome P450 2C19 (human) activation; P33261; 96,000 tested, under 10 active; activation factor at 5 µM; recombinant CYP2C19, luciferin-H EGE luminescence; hits give high values; 0 = fully inhibited enzyme, 1 = untreated enzyme;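 active = activation factor of at least 2 at 5 µM in the primary screen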;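 note: 0 = wells with 2.5 mM tranylcypromine and 1 = vehicle-only wells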
# Target sequence (P33261 whole entry, looked up): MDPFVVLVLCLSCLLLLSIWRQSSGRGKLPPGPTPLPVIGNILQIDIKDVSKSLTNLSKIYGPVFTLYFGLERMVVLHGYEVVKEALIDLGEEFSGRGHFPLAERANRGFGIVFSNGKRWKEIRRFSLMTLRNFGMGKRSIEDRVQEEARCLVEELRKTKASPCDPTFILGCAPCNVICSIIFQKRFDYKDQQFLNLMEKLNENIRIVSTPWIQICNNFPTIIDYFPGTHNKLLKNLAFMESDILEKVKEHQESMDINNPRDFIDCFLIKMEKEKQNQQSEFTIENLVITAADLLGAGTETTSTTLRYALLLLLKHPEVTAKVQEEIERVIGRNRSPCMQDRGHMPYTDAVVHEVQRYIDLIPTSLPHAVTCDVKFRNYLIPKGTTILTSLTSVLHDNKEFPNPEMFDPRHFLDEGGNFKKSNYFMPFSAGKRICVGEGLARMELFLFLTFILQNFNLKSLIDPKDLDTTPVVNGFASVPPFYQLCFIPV
# CYP2C19 inh – inhibitors of human CYP2C19 | CYP2C19 Supersomes, luciferin-H EGE luminescence, 30 min | P33261 | 96,000 compounds, 21% hits | inhibition, % at 5 µM;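 active = CYP2C19 inhibition above a set limit at 5 µM in the primary screen, cut at about 50% in these data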;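 note: plate controls were negative control wells for no effect and 2.5 mM tranylcypromine positive control for full effect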
# CYP2C9 inh – human CYP2C9 inhibition | 96,000 compounds, 20% hits | CYP2C9 Supersomes, luciferin-H conversion, luminescence | P11712 | inhibition, % at 5 µM | AID 777;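 active = blocking of liver enzyme CYP2C9 beyond about 50% at 5 µM, limit read from the data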
# Starred values were filed as active, the others as inactive; / = not tested or not shown.
SMILES,CYP2C9 activ,PTK2B oligo ant,CYP2C19 act,CYP2C19 inh,CYP2C9 inh
COP(=S)(OC)SCN1C(=O)c2ccccc2C1=O,0.3,/,0,98.5*,70.7*
CCCCP(=O)(O)CCC(=O)O,1.1,-0.14,1,-3.4,-6.5
CCOc1cc2[nH]c(=S)n(CCCC(=O)N3CCC4(CC3)OCCO4)c(=O)c2cc1OCC,0.4,0.37,0.5,52.0*,55.2*
O=C(O)c1c[nH]c2ccc(S(=O)(=O)N(CCCl)CCCl)cc12,1.2,0.59,1.2,-16.4,-17.7
CCCCOCCCn1c(N)c(C(=O)OC(C)COC)c2nc3ccccc3nc21 (stereo not drawn),/,0.24,/,/,/
Cn1c(=O)cc(OCC(=O)N2CCC3(CC2)OCCO3)c2ccccc21,1.4,0.24,0.7,34.5,-39.0
CN=C(SCc1cc2c(cc1Cl)OCO2)c1c(O)n(C)c(=O)n(C)c1=O,0.7,-0.92,0.8,19.4,27.5
O=C(Nc1ccc(C(F)(F)F)cc1)c1cccn(Cc2ccc3c(c2)OC(F)(F)O3)c1=O,0.9,1.59,1.2,-18.3,11.6
CC(=O)c1c(C)[nH]c(C(=O)N2CCC3(CC2)OCCO3)c1C,1,-0.17,0.5,54.2*,-0.8
COc1ccc(-n2c(O)c(C=Nc3c(C)n(C)n(-c4ccccc4)c3=O)c(=O)[nH]c2=O)cc1,0.9,-0.34,1,-1.7,7.4
CN(C)P(=NC(=S)c1cccn1C)(N(C)C)N(C)C,1.3,-0.19,1,-4.9,-25.2
CC1CCCC(C2(O)C(=O)Nc3ccccc32)C1=O (stereo not drawn),1.2,0.69,1.1,-6.0,-17.9
CCCCn1c(O)c(C(CC)=NCCN2CCOCC2)c(=O)[nH]c1=O,0.4,-0.77,0.6,36.7,63.8*
CCOC(=O)c1[nH]c(C)c(C(=O)N2CCC3(CC2)OCCO3)c1C,0.9,-0.34,0.8,17.2,13.4
Cc1cc(OCc2nn[nH]n2)c2c3c(c(=O)oc2c1)CCCC3,0.3,-0.25,1.2,-16.8,72.2*
CC(C)(C)OC(=O)c1c(N)n(Cc2ccco2)c2nc3ccccc3nc12,0.2,0.69,0.5,52.5*,84.2*
Cc1cc(OC(=O)CCCNC(=O)OC(C)(C)C)c2c3c(c(=O)oc2c1)CCC3,0.4,-1.33,0.6,41.3,55.2*
COc1ccccc1-n1c(O)c(C=NCCN2CCNCC2)c(=O)[nH]c1=O,0.4,0.2,0.7,34.7,58.5*
Cc1cccc(C)c1NC(=O)c1cccn(Cc2ccc3c(c2)OC(F)(F)O3)c1=O,0.7,-1.83,0.3,68.2*,33.9
Cc1cc(C(=O)N2CCC3(CC2)OCCO3)cs1,1.1,0.14,0.3,74.1*,-8.1
CCCN1CCC2(CC1)NC(CO)(CO)CO2,/,-1.17,/,/,/
COCCNC(=O)c1c(N)n(Cc2ccco2)c2nc3ccccc3nc12,0.7,0.95,0.9,9.6,27.2
CCC(C)NC(=O)c1c(N)n(CC2CCCO2)c2nc3ccccc3nc12 (stereo not drawn),0.7,-0.19,0.8,19.6,30.6
CC(C)Oc1ccc(Cc2c(O)[nH]c(=O)[nH]c2=O)cc1,1.1,/,1.1,-9.0,-5.6
Cc1c(N=Nc2c(O)n(C)c(=O)n(C)c2=O)c(=O)n(-c2ccccc2)n1C,/,-0.17,/,/,/
SMILES,CYP2C9 activ,PTK2B oligo ant,CYP2C19 act,CYP2C19 inh,CYP2C9 inh
O=C(Nc1cccc(C(F)(F)F)c1)c1cccn(Cc2ccc3c(c2)OC(F)(F)O3)c1=O,0.4,2.12,0.8,20.4,64.8*
CCOc1cc(C(=O)N2CCC3(CC2)OCCO3)cc(OCC)c1OCC,0.9,0.74,0.7,25.1,13.8
CC(=O)c1c(C)n(CCCOC(C)C)c2ccc(O)cc12,0.4,0.37,0.4,62.0*,55.2*
CN1CCN(Cc2nnc3n2-c2ccc(Cl)cc2C(c2ccccc2)=NC3)CC1,/,-0.27,/,/,/
Clc1ccc2c(c1)C(c1ccccc1Cl)=NCc1nnc(N3CCN(CCSc4ccccc4)CC3)n1-2,0.3,-0.48,0.9,7.5,67.8*
N=C(N)c1c(O)n(C2CCCCC2)c(=O)n(C2CCCCC2)c1=O,0.8,-2.09,1,1.3,21.2
O=C1CN(C(=O)CN2CCCCC2)C(c2ccccc2)c2cc(Br)ccc2N1 (stereo not drawn),0.8,-0.68,0.8,21.5,23.0
NC(=O)CN1C2CCC1CC(NC(=O)C1CC1)C2 (stereo not drawn),1.2,-0.05,1.1,-11.8,-16.8
O=C(c1ccc2c(c1)OCO2)N1CCC2(CC1)OCCO2,1,0.56,0.1,88.1*,-4.8
Cn1c[n+](C)cc1C(O)c1ccccc1 (stereo not drawn),1.1,-1,1.1,-12.5,-6.1
CCC(C)NC(=O)c1c(N)n(CCCOC)c2nc3ccccc3nc12 (stereo not drawn),0.1,-0.66,0.3,68.9*,87.5*
O=C(c1cc(-c2ccccc2)nc2ccccc12)N1CCC2(CC1)OCCO2,0.6,-0.44,0.4,56.6*,38.2
Cc1cc(OC(=O)CCNC(=O)OC(C)(C)C)c2c3c(c(=O)oc2c1)CCC3,0.7,-2.36,0.7,28.7,29.3
O=C(CCCOc1ccc(Cl)cc1Cl)N1CCC2(CC1)OCCO2,0.6,-0.94,0.3,74.0*,44.9
CCN1CCN(Cc2cc(C(C)(C)C)c(O)c(C(C)(C)C)c2)CC1,0.7,/,0.9,12.7,25.8
O=c1[nH]c(=O)n(Cc2ccccc2)c(O)c1C=NCCN1CCNCC1,0.8,-0.65,0.8,16.6,23.4
CN1C(=O)C(=Cc2ccccc2Oc2ccc(Cl)c(F)c2)C(=O)N(C)C1=O,0.4,-4.45*,0.9,7.3,56.6*
CC(C)Oc1cccc(NC(=O)c2cccn(Cc3ccc4c(c3)OC(F)(F)O4)c2=O)c1,0.2,1.29,0.8,24.6,84.2*
CCC(C)NC(=O)c1c(N)n(Cc2ccc3c(c2)OCO3)c2nc3ccccc3nc12 (stereo not drawn),0.3,-0.47,0.9,8.7,67.1*
Cc1nc2cc(-c3ccc(Cl)cc3)nn2c(C)c1CCC(=O)N1CCC2(CC1)OCCO2,/,0.28,/,/,/
CCCCn1c(O)c(C(C)=NCc2ccc(F)cc2)c(=O)[nH]c1=O,0.5,0.06,0.8,23.3,49.5
Cc1cc(OC(=O)c2ccco2)c2c3c(c(=O)oc2c1)CCC3,1.1,-1.07,1.2,-19.7,-14.2
CCCCn1c(O)c(C(CC)=NCCc2ccccc2)c(=O)[nH]c1=O,0.2,-2.47,0.5,45.5,77.9*
CCCCn1c(O)c(C(CC)=NCc2ccc(F)cc2)c(=O)[nH]c1=O,0.3,-1.63,0.6,40.8,71.4*
O=C(c1cc(Br)ccc1Cl)N1CCC2(CC1)OCCO2,0.5,-0.98,0,97.5*,54.0*
COCCCn1c(N)c(C(=O)OC(C)COC)c2nc3ccccc3nc21 (stereo not drawn),0.4,1.29,0.7,30.6,58.6*
NC12CN3CN(CN(C3)C1)C2 (tested in a mixture with another compound),2*,0.03,1,4.6,-96.8
CCn1c(C)c(C(=O)O)c2cc(OC)ccc21,1.1,0.2,0.6,37.6,-7.6
